PubChem BioAssay AID1851 (National Center for Advancing Translational Sciences (NCATS), 2009)
Screen size: about 16,000 compounds; about 5,700 (36%) were called active. Not shown: some 24% with an inconclusive outcome. The list shows a part of the results. Values without a mark were called inactive. Calls come from the whole dose curve; as a rule, active = well fitted curve in the direction sought with a large enough effect; inconclusive = small, poorly fitted or top-dose-only effect, or effect the other way; inactive = no such curve, though single readings can be large or run the other way.

Target: Cytochrome P450 1A2 (Homo sapiens) (UniProt P05177)
Sequence (P05177 whole entry, looked up): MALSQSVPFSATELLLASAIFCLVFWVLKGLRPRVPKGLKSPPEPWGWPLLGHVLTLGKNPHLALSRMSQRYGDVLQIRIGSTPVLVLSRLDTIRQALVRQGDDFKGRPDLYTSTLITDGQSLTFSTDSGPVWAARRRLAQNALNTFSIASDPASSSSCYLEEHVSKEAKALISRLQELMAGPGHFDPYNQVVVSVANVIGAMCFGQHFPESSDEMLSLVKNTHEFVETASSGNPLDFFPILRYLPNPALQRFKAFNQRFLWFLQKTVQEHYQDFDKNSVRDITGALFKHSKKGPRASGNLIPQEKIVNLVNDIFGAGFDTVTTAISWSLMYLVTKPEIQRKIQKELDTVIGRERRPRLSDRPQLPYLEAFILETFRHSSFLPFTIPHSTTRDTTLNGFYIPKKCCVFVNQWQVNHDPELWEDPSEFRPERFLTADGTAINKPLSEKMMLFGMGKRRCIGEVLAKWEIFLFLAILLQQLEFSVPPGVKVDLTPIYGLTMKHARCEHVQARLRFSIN
Experiment: Cytochrome panel assay with activity outcomes
Details: recombinant CYP, pro-luciferin dealkylation, luminescence, p450-cyp1a2; series mostly up to 57.1 µM; activity, negative = inhibition: at the top concentration
% is set by controls: 0 for no effect and ±100 for the full control effect.

Structure (SMILES)	activity, negative = inhibition	AC50
COc1ccc(/C=C2\OC(=O)c3c(OC)cccc32)cc1OC	–	3160 nM (active)
CCN1C(=O)C=CC1=O	-11.1%	–
Cc1ccn2c(NC(=O)c3ccccc3)c(-c3cccs3)nc2c1	–	22400 nM (active)
c1ccc([C@H](c2cccc3c2ccc2ccccc23)[C@H](c2ccccc2)c2cccc3c2ccc2ccccc23)cc1	-9.37% [at 11.4 µM]	–
CCCC[C@@H]1C[C@H]1C(NC(=O)c1cccs1)c1ccc(C(F)(F)F)cc1 (some centres not stated)	–	2000 nM (active)
Cc1cc(C)c(C#N)c(SCS(=O)c2ccc(C(C)(C)C)cc2)n1 (configuration not stated)	–	20000 nM (active)
N#Cc1ccccc1-c1ccc2ncnc(NC3CC3)c2c1	–	100 nM (active)
O=C(CCN1CCOCC1)Nc1ccc(F)cc1F	-11.8% [at 11.4 µM]	–
CN(C)C(=O)c1ccc(-c2ccc3ncnc(Nc4ccc(F)cc4)c3c2)cc1	–	20000 nM (active)
COc1ccc2nc(N)sc2c1	–	12600 nM (active)
N/N=C1/c2ccccc2N[C@H]1OC(=O)Nc1ccccc1	–	501 nM (active)
COc1ccc(-n2c(C)n[nH]c2=O)cc1	-1.01%	–
CN(C)CCNCCN	-0.129% [at 11.4 µM]	–
O=[N+]([O-])c1cccc(/C=N\Nc2ccc3ccccc3n2)c1O	–	794 nM (active)
O=C(Nc1ccc2c(c1)OCCO2)c1cc2sccc2n1Cc1ccc(F)cc1	–	4470 nM (active)
Nc1nc2c(c(=O)[nH]1)N[C@H](CCNc1ccc(C(=O)O)cc1)CN2	-4.28% [at 11.4 µM]	–
COCCCNC(=O)/C=C/c1cccc(Cl)c1	–	6310 nM (active)
Cc1ccc(NC(=O)CN2CCC(NC(=O)Cc3ccccc3)CC2)cc1C	-9.71%	–
O=C(CSc1nnc(-c2ccccn2)n1Cc1ccco1)Nc1ccc2c(c1)OCO2	-17.1%	–
CCCOc1ccc(CSC(CC(=O)O)C(=O)O)cc1 (configuration not stated)	12.7%	–
COc1ccc(N2C(=O)CSC2c2cccc(F)c2)c(OC)c1 (configuration not stated)	-16.7%	–
Cc1ccc(S(=O)(=O)N2CCC(C(=O)NCc3cccnc3)CC2)cc1	-1.53%	–
O=C1[C@H]2[C@H]3[C@H](O)[C@H](O)C/C(=N/OCc4ccccc4)[C@@H]3CC[C@@H]2C(=O)N1Cc1ccc2c(c1)OCO2	-8.98% [at 11.4 µM]	–
CC1(C)N=C(N)N=C(N)N1CCCCc1ccccc1	-4.32% [at 2.29 µM]	–
CCOC(=O)C1CCN(C(=O)c2ccccc2NC(C)=O)CC1	6.29%	–
Cc1nc2sc(C#N)c(N)c2c2c1CCCC2	–	2000 nM (active)
O=C(CN1CCCCC1)Nc1nnc(-c2ccc([N+](=O)[O-])cc2)s1	-14.5%	–
